A selection: hits, their analogues and other compounds. The true share with any hit is near 28%.
CYP2C19 act: human CYP2C19 activators, primary screen, biochemical, luminescence; activation factor at 5 µM; 96,000 tested, under 10 active; AID 1025, 2008; Cytochrome P450 2C19 (Homo sapiens), P33261; recombinant CYP2C19, luciferin-H EGE luminescence; hits give high values; 0 = fully inhibited enzyme, 1 = untreated enzyme;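 active means activation factor of at least 2 at 5 µM in the primary screen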
Target sequence (P33261 whole entry, looked up): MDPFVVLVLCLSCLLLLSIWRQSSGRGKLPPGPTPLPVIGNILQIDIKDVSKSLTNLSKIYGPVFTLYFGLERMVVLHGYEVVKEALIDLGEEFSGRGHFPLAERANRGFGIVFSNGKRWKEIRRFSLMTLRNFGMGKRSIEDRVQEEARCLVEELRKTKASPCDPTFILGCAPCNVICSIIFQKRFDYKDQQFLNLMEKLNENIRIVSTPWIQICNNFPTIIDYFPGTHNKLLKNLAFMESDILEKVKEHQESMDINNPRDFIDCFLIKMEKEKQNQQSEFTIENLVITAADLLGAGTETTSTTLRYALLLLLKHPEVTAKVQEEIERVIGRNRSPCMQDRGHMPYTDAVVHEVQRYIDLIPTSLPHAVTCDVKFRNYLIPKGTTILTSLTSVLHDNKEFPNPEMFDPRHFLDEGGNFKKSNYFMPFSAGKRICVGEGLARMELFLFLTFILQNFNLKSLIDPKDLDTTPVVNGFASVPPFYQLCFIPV
CYP2C9 activ: human CYP2C9 activators, primary screen, biochemical, luminescence | activation factor at 5 µM | AID 1024, 2008 | recombinant CYP2C9, luciferin-H conversion; hits give high values; factor 1 = untreated enzyme, 0 = blocked | hit rate 1.4% among 96,000 | Cytochrome P450 2C9 (Homo sapiens), P11712;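 active means activation factor of 2 or more for CYP2C9 at a 5 µM dose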
Mac1 fbg inh: inhibitors of CD11b/CD18 adhesion to fibrinogen, primary screen, K562 cells, luminescence | Integrin beta-2 (Homo sapiens) + Integrin alpha-M (Homo sapiens), P05107+P11215 | ATPlite luminescence; Mn2+ added to activate the integrin | inhibition, % at 10 µM | hit rate 0.54% among 93,000 | AID 1497, 2009;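 active means primary inhibition of 50% or more at 10 µM, then 40% or more on retest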
Mac1 fbg enh: enhancers of CD11b/CD18 adhesion to fibrinogen, primary screen, K562 cells, luminescence; Integrin beta-2 (Homo sapiens) + Integrin alpha-M (Homo sapiens), P05107+P11215; ATPlite luminescence; activation, % at 10 µM; hit rate 0.07% among 93,000; AID 1499, 2009;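 active means 10 µM primary screen giving 50% or more activity, confirmed by 40% or more on retest at that dose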
CYP2C9 inh: blockers of cytochrome P450 2C9 activity – biochemical, luminescence, ADME assay, primary screen | P11712 | CYP2C9 Supersomes, luciferin-H conversion | inhibition, % at 5 µM | hit rate 20% among 96,000;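 active means blocking of liver enzyme CYP2C9 beyond about 50% at 5 µM, limit read from the data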
CYP2C19 inh: blockers of cytochrome P450 2C19 activity – biochemical, luminescence, ADME assay, primary screen. P33261. CYP2C19 Supersomes, luciferin-H EGE luminescence, 30 min. inhibition, % at 5 µM. hit rate 21% among 96,000;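 active means CYP2C19 inhibition above a set limit at 5 µM in the primary screen, cut at about 50% in these data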
Each line names hits and unclear results; the compound was inactive in the other large screens.

COc1ccc(CC(=S)N2CCOCC2)cc1	CYP2C19 inh 96
N#Cc1nc(Cc2ccccc2)oc1NCCCn1ccnc1	CYP2C9 inh 76.7, CYP2C19 inh 91.5
COc1ccc(N2C(=O)CCC(C(C)=O)=C2C)cc1	none
O=C(NCc1cccnc1)c1cccc(S(=O)(=O)N2CCOCC2)c1	CYP2C19 inh 61.1
CC1(C)C(=O)C2(C(=O)NCc3ccccc3)CCC1C2 (centres undefined)	CYP2C19 inh 69.8
CCOC(=O)NC(c1cccc(Cl)c1)C1CCCCCC1=O (centres undefined)	CYP2C9 inh 56.2, CYP2C19 inh 97.0
OCCNc1nc(N2CCN(Cc3ccccc3)CC2)nc2ccccc12	CYP2C9 inh 54
O=C(COc1ccccc1)N/N=C/c1ccc([N+](=O)[O-])o1	none (no result: CYP2C19 act, CYP2C9 activ, CYP2C9 inh, CYP2C19 inh)
O=C(Nc1ccc2nc(-c3ccco3)c(-c3ccco3)nc2c1)N1CCCCCC1	none
CCOC(=O)N1CCN(C(=O)CNCc2cccs2)CC1	none (no result: Mac1 fbg inh, Mac1 fbg enh)
COCCN(CC(=O)NC1CCCCC1)C(=O)CSc1nc2ccccc2o1	CYP2C19 inh 92.1
CCN(CC)CCCN1C(=O)C(O)=C(C(=O)c2sc(C)nc2C)C1c1ccco1 (centres undefined)	none
O=C(NCc1nnc2n1CCCCC2)c1ccc(Cl)cc1Cl	none
CC(=O)Nc1cccc(NC(=O)CSc2nnc(Cc3cccn3C)n2CCc2ccccc2)c1	none
c1ccc2[nH]c(SCCN3CCOCC3)nc2c1	CYP2C19 inh 58.9
COc1ccc(NC(=O)c2nc3nccc(C)n3n2)cn1	none
Cc1ccc(N2C(=O)NC(NC(=O)C(C)(C)C)(C(F)(F)F)C2=O)cc1 (centres undefined)	none (no result: CYP2C19 act, CYP2C9 activ, CYP2C9 inh, CYP2C19 inh)
Clc1ccc(-c2cc(-c3nnc4n3CCCCC4)c3ccccc3n2)cc1	none (no result: CYP2C19 act, CYP2C9 activ, CYP2C9 inh, CYP2C19 inh)
CCc1nc(NCCN)c(C#N)c2c1CSC(C)(C)C2	none
CCOc1ccc(NC(=O)c2nnn(CC(=O)Nc3ccccc3OCC)c2N)cc1	none
O=C(CSc1cccc(C(F)(F)F)c1)Nc1ccc(Cl)cc1Cl	CYP2C19 inh 96
O=C(c1ccco1)n1nc(-c2ccc(Cl)cc2)nc1NCc1ccco1	none
C=CCn1c(C(C)NC(=O)COC)nc2ccccc21 (centres undefined)	none
Cc1ccc(C(=O)NCCc2csc(C)n2)cc1	CYP2C9 inh 53.2
COCC(=O)NCCSc1c(C)[nH]c2ccccc12	CYP2C19 inh 58
Cc1sc2nc(SCc3nc4ccccc4[nH]3)n(Cc3ccco3)c(=O)c2c1C	CYP2C9 inh 78.1
O=C(c1ccccc1)c1cnc(Nc2ccccc2Cl)s1	CYP2C19 inh 54 (no result: Mac1 fbg inh, Mac1 fbg enh)
CCCNC(=O)NC(C(=O)OC)C12CC3CC(CC(C3)C1)C2 (centres undefined)	CYP2C19 inh 69
Cc1cc(/C=C(\C#N)C(=O)OCC(=O)NC(=O)NC(C)(C)C)c(C)n1CCC(C)C	CYP2C9 inh 98, CYP2C19 inh 92
COC(=O)c1nn(-c2ccccc2)c(=O)cc1Oc1ccc(Cl)cc1	none
CC1(O)c2ccccc2C(=O)N1Cc1ccccc1 (centres undefined)	CYP2C19 inh 85
COc1ccccc1NC(=O)/C(C#N)=C/c1cc([N+](=O)[O-])ccc1N1CCCC1	none (no result: CYP2C19 act, CYP2C9 activ, CYP2C9 inh, CYP2C19 inh)
CCOc1c(S(=O)(=O)N2CCCC2)ccc(Cl)c1Cl	CYP2C19 inh 92.7
COCCn1c(-c2ccccc2)cnc1SCC(=O)Nc1cccc2ccccc12	none (no result: CYP2C19 act, CYP2C9 activ, CYP2C9 inh, CYP2C19 inh)
Cc1ccc(NC(=O)c2cc(NC(=O)C3CC=CCC3C(=O)O)ccc2N2CCOCC2)cc1Cl (centres undefined)	CYP2C9 inh 61.1
Cc1ccc(C(=O)Oc2cc(C)n(C)c(=O)c2)cc1	none
C/C(=N\NC(=O)c1ccccc1O)c1ccc(Br)s1	none (no result: CYP2C19 act, CYP2C9 activ, CYP2C9 inh, CYP2C19 inh)
CC1(C)Cc2c(c(N3CCOCC3)nc3snc(N)c23)CO1	none
CC1(C)CC2(CC(C)(C)NC(=O)N2)NC(=O)N1	none
CCN1CCN(C(=O)c2cn(CCOC)c(=O)c3c2c2ccccc2n3C)CC1	none
CC(C)(C)NC(=O)Cn1cc(C#N)c2cc(Br)ccc21	CYP2C19 inh 88
O=C(Nc1ccccc1Cl)c1ccc(COc2ccc3c(c2)CCC3)cc1	none (no result: CYP2C19 act, CYP2C9 activ, CYP2C9 inh, CYP2C19 inh)
COc1ccc(F)cc1S(=O)(=O)n1cc(C)nc1-c1ccccc1	none
Cc1cc(C)c(C)c(OCC(=O)NCc2nc(-c3ccccc3)no2)c1	none
CN(C)CCN1C(=O)C(=O)/C(=C(/O)c2ccc(OCc3ccccc3)cc2)C1c1ccncc1 (centres undefined)	none
CCOc1nc(-c2ccccc2Cl)ccc1C#N	none
COc1ccc(-c2cc(C(=O)OC3CCOC3=O)c3ccccc3n2)cc1OC (centres undefined)	CYP2C9 inh 76.9, CYP2C19 inh 55.0
Cn1nc(C(F)(F)F)c(C#N)c1N1CCN(c2cccc(C(F)(F)F)c2)CC1	none
COc1ccc(S(=O)(=O)n2nc(C)cc2C)c(C)c1C	CYP2C9 activ 2.4
CO/N=C(/CNC(=O)c1ccccc1Cl)c1ccc(Cl)cc1	CYP2C19 inh 91 (no result: Mac1 fbg inh, Mac1 fbg enh)
Cc1cccc(N(C(=O)Cn2nnc3ccccc32)C(C(=O)NCc2ccco2)c2ccncc2)c1 (centres undefined)	none
COc1cccc(C2C3=C(CCCC3=O)Nc3nc(-c4cc(OC)c(OC)c(OC)c4)nn32)c1 (centres undefined)	CYP2C19 inh 62
CCc1ccc(/C=C2\SC(=S)N(CCCC(=O)Nc3ccccn3)C2=O)cc1	none (no result: Mac1 fbg inh, Mac1 fbg enh)
CC(Oc1ccc(-c2ccccc2)c(F)c1)c1ccn(S(=O)(=O)c2ccc(Cl)cc2)n1 (centres undefined)	CYP2C9 inh 68 (no result: Mac1 fbg inh, Mac1 fbg enh)
COc1ccc(S(=O)(=O)N2CCN(C(=O)CCC3CCCC3)CC2)cc1	CYP2C19 inh 54.8
CC(SCc1ccccc1)C(=O)Nc1ccc2c(c1)OCO2 (centres undefined)	CYP2C9 inh 73, CYP2C19 inh 98
COc1ccccc1CN(C)C(=O)c1ccc2c(c1)NC(=O)CS2	CYP2C19 inh 93
Cc1cccc(NC(=S)N/C(=N/S(=O)(=O)c2ccccc2)c2ccccc2)c1	none
COc1cc(NS(=O)(=O)c2ccc(N/C=C\C(=O)c3ccc(F)cc3)cc2)nc(OC)n1	none (no result: CYP2C19 act, CYP2C9 activ, CYP2C9 inh, CYP2C19 inh)
